About 2,000 (36%) of roughly 5,500 compounds were called active. Inconclusive results (about 18%) are left out. Rule as the data show it: active = normalized growth mostly below about 0.91 (no sharp cut-off); inconclusive = no clear call, values can overlap the other calls; inactive = mostly above about 0.92. The list shows a part of the results.
Test: chemical genetic growth profiling, strain panel (AID 1159580);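 also: tested at 20 µM; growth read once vehicle control cultures reached saturation at 30 °C; 1 = growth at the plate median or of vehicle wells; lower values mean less growth of the strain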
Conditions: growth OD

Measured: normalized growth

O=C(O)c1c2ccccc2cc2ccccc12
inactive: S. cerevisiae deletion strains, locus YJR043C, strain POL32, stronger effect = lower value 1.04 | S. cerevisiae deletion strains, locus YJR075W, strain HOC1, stronger effect = lower value 1.01 | S. cerevisiae deletion strains, locus YKL009W, strain mrt4, stronger effect = lower value 0.989 | S. cerevisiae deletion strains, locus YKL068W, stronger effect = lower value 0.971 | S. cerevisiae deletion strains, locus YKL085W, strain MDH1 (second series), stronger effect = lower value 0.958 | S. cerevisiae deletion strains, locus YKL085W, strain MDH1, stronger effect = lower value 0.958 | S. cerevisiae deletion strains, locus YKL160W, strain elf1, stronger effect = lower value 0.991 | S. cerevisiae deletion strains, locus YKL190W, strain CNB1, stronger effect = lower value 1.02 | S. cerevisiae deletion strains, locus YKR001C, strain vps1, stronger effect = lower value 0.981 | S. cerevisiae deletion strains, locus YKR026C, strain gcn3, stronger effect = lower value 1 | S. cerevisiae deletion strains, locus YKR091W, strain srl3, stronger effect = lower value 0.986 | S. cerevisiae deletion strains, locus YLL001W, strain dnm1, stronger effect = lower value 1 | S. cerevisiae deletion strains, locus YLL026W, stronger effect = lower value 0.996 | S. cerevisiae deletion strains, locus YLL041C, strain sdh2, stronger effect = lower value 0.992 | S. cerevisiae deletion strains, locus YLR027C, strain aat2, stronger effect = lower value 0.999 | S. cerevisiae deletion strains, locus YLR039C, strain RIC1, stronger effect = lower value 1.04 | S. cerevisiae deletion strains, locus YLR058C, strain SHM2, stronger effect = lower value 1.02 | S. cerevisiae deletion strains, locus YLR102C, strain apc9, stronger effect = lower value 0.983 | S. cerevisiae deletion strains, locus YLR221C, strain rsa3, stronger effect = lower value 0.973 | S. cerevisiae deletion strains, locus YLR258W, strain gsy2, stronger effect = lower value 0.992 | S. cerevisiae deletion strains, locus YLR262C, strain YPT6 (second series), stronger effect = lower value 0.976 | S. cerevisiae deletion strains, locus YLR262C, strain YPT6, stronger effect = lower value 1.03 | S. cerevisiae deletion strains, locus YLR268W, strain sec22, stronger effect = lower value 0.986 | S. cerevisiae deletion strains, locus YLR320W, strain mms22, stronger effect = lower value 1 | S. cerevisiae deletion strains, locus YLR330W, strain CHS5, stronger effect = lower value 1.02 | S. cerevisiae deletion strains, locus YLR342W, strain FKS1 (second series), stronger effect = lower value 0.971 | S. cerevisiae deletion strains, locus YLR342W, strain FKS1, stronger effect = lower value 1 | S. cerevisiae deletion strains, locus YLR357W, strain rsc2, stronger effect = lower value 1.06 | S. cerevisiae deletion strains, locus YLR370C, strain arc18, stronger effect = lower value 0.998 | S. cerevisiae deletion strains, locus YLR371W, strain rom2, stronger effect = lower value 0.992 | S. cerevisiae deletion strains, locus YLR384C, strain iki3, stronger effect = lower value 0.992 | S. cerevisiae deletion strains, locus YLR418C, strain cdc73, stronger effect = lower value 0.96 | S. cerevisiae deletion strains, locus YML016C, strain PPZ1, stronger effect = lower value 1.01 | S. cerevisiae deletion strains, locus YML032C, strain rad52, stronger effect = lower value 0.954 | S. cerevisiae deletion strains, locus YML120C, strain ndi1, stronger effect = lower value 0.965 | S. cerevisiae deletion strains, locus YML124C, strain tub3, stronger effect = lower value 0.985 | S. cerevisiae deletion strains, locus YMR058W, strain fet3, stronger effect = lower value 1.01 | S. cerevisiae deletion strains, locus YMR078C, strain ctf18, stronger effect = lower value 0.974 | S. cerevisiae deletion strains, locus YMR125W, strain sto1, stronger effect = lower value 1.03 | S. cerevisiae deletion strains, locus YMR129W, stronger effect = lower value 0.987 | S. cerevisiae deletion strains, locus YMR205C, strain PFK2, stronger effect = lower value 1.01 | S. cerevisiae deletion strains, locus YMR223W, strain ubp8, stronger effect = lower value 0.962 | S. cerevisiae deletion strains, locus YMR231W, strain pep5, stronger effect = lower value 0.979 | S. cerevisiae deletion strains, locus YMR263W, strain SAP30, stronger effect = lower value 1.02 | S. cerevisiae deletion strains, locus YMR307W, strain GAS1, stronger effect = lower value 1.13 | S. cerevisiae deletion strains, locus YNL067W, strain RPL9B, stronger effect = lower value 1.02 | S. cerevisiae deletion strains, locus YNL071W, strain lat1, stronger effect = lower value 0.948 | S. cerevisiae deletion strains, locus YNL128W, strain TEP1, stronger effect = lower value 1.02 | S. cerevisiae deletion strains, locus YNL153C, strain GIM3, stronger effect = lower value 1.02 | S. cerevisiae deletion strains, locus YNL209W, strain ssb2, stronger effect = lower value 1 | S. cerevisiae deletion strains, locus YNL233W, strain BNI4, stronger effect = lower value 1.02 | S. cerevisiae deletion strains, locus YNL248C, strain rpa49, stronger effect = lower value 0.993 | S. cerevisiae deletion strains, locus YNL250W, strain rad50, stronger effect = lower value 0.965 | S. cerevisiae deletion strains, locus YNL271C, strain bni1, stronger effect = lower value 0.949 | S. cerevisiae deletion strains, locus YNL298W, strain CLA4, stronger effect = lower value 0.948 | S. cerevisiae deletion strains, locus YNL307C, strain MCK1, stronger effect = lower value 0.969 | S. cerevisiae deletion strains, locus YNL322C, strain KRE1 (second series), stronger effect = lower value 0.998 | S. cerevisiae deletion strains, locus YNL322C, strain KRE1, stronger effect = lower value 1.02 | S. cerevisiae deletion strains, locus YNR049C, strain mso1, stronger effect = lower value 1.01 | S. cerevisiae deletion strains, locus YNR052C, strain pop2, stronger effect = lower value 0.982 | S. cerevisiae deletion strains, locus YOL006C, strain TOP1, stronger effect = lower value 0.989 | S. cerevisiae deletion strains, locus YOL012C, strain htz1 0.952 | S. cerevisiae deletion strains, locus YOL147C, strain pex11, stronger effect = lower value 0.986 | S. cerevisiae deletion strains, locus YOR001W, strain rrp6, stronger effect = lower value 0.957 | S. cerevisiae deletion strains, locus YOR061W, strain CKA2, stronger effect = lower value 1.01 | S. cerevisiae deletion strains, locus YOR069W, strain VPS5, stronger effect = lower value 1.01 | S. cerevisiae deletion strains, locus YOR070C, strain gyp1, stronger effect = lower value 0.999 | S. cerevisiae deletion strains, locus YOR080W, strain dia2, stronger effect = lower value 1.01 | S. cerevisiae deletion strains, locus YOR083W, strain WHI5, stronger effect = lower value 0.915 | S. cerevisiae deletion strains, locus YOR106W, strain vam3, stronger effect = lower value 0.95 | S. cerevisiae deletion strains, locus YOR136W, strain idh2, stronger effect = lower value 0.978 | S. cerevisiae deletion strains, locus YOR144C, strain elg1, stronger effect = lower value 0.987 | S. cerevisiae deletion strains, locus YOR184W, strain ser1, stronger effect = lower value 0.965 | S. cerevisiae deletion strains, locus YOR265W, strain rbl2, stronger effect = lower value 0.996 | S. cerevisiae deletion strains, locus YOR270C, strain vph1, stronger effect = lower value 0.973 | S. cerevisiae deletion strains, locus YOR290C, strain snf2, stronger effect = lower value 0.999 | S. cerevisiae deletion strains, locus YOR316C, strain cot1, stronger effect = lower value 0.983 | S. cerevisiae deletion strains, locus YPL051W, strain arl3, stronger effect = lower value 0.982 | S. cerevisiae deletion strains, locus YPL055C, strain LGE1, stronger effect = lower value 1.03 | S. cerevisiae deletion strains, locus YPL078C, strain atp4, stronger effect = lower value 1 | S. cerevisiae deletion strains, locus YPL106C, strain sse1, stronger effect = lower value 0.947 | S. cerevisiae deletion strains, locus YPL240C, strain hsp82, stronger effect = lower value 0.994 | S. cerevisiae deletion strains, locus YPL241C, strain CIN2, stronger effect = lower value 0.982 | S. cerevisiae deletion strains, locus YPR119W, strain clb2, stronger effect = lower value 0.979 | S. cerevisiae deletion strains, locus YPR141C, strain kar3, stronger effect = lower value 0.948 | S. cerevisiae deletion strains, locus YPR163C, strain tif3, stronger effect = lower value 0.984 | S. cerevisiae deletion strains, locus YPR167C, strain met16, stronger effect = lower value 0.987 | S. cerevisiae deletion strains, strain wtn01, stronger effect = lower value 0.987 | S. cerevisiae strains, strain wild type, stronger effect = lower value 1.01

— PubChem BioAssay AID1159580 (chemical genetic matrix, 2015)
